# BoNT F protease – BoNT F light chain protease inhibition; inhibition, % at 10 µM; Multiplex microsphere protease cleavage assay, flow cytometry; 360,000 tested, 0.22% active; in the data active = inhibition above about 35%, passing the limit was not always enough; inconclusive = no clear call, values can overlap the other calls; also: plate controls were buffer without enzyme for full effect and enzyme alone for no effect
# Bead autofluor – compound fluorescence in toxin protease inhibitor counterscreen. fluorescence intensity (no concentration beside the values). 360,000 tested, 3.1% active. compound autofluorescence counterscreen, microsphere flow cytometry; active compounds read high; in the data active = fluorescence intensity above about 16000; inconclusive = no clear call, values can overlap the other calls
# DUSP3 inh – inhibitors of human VHR1 phosphatase (DUSP3); P51452; recombinant VHR phosphatase, pNPP absorbance; inhibition, % at 13.3 µM; 290,000 tested, 0.52% active; AID 1654; in the data active = inhibition above about 50%
# Anthrax LF prot – inhibitors of Bacillus anthracis lethal factor protease; P15917; multiplex microsphere protease cleavage assay, LF; inhibition, % at 10 µM; 360,000 tested, 0.12% active; AID 588501; also: plate controls were buffer without enzyme for full effect and enzyme alone for no effect
# Target sequence (P15917 whole entry, looked up): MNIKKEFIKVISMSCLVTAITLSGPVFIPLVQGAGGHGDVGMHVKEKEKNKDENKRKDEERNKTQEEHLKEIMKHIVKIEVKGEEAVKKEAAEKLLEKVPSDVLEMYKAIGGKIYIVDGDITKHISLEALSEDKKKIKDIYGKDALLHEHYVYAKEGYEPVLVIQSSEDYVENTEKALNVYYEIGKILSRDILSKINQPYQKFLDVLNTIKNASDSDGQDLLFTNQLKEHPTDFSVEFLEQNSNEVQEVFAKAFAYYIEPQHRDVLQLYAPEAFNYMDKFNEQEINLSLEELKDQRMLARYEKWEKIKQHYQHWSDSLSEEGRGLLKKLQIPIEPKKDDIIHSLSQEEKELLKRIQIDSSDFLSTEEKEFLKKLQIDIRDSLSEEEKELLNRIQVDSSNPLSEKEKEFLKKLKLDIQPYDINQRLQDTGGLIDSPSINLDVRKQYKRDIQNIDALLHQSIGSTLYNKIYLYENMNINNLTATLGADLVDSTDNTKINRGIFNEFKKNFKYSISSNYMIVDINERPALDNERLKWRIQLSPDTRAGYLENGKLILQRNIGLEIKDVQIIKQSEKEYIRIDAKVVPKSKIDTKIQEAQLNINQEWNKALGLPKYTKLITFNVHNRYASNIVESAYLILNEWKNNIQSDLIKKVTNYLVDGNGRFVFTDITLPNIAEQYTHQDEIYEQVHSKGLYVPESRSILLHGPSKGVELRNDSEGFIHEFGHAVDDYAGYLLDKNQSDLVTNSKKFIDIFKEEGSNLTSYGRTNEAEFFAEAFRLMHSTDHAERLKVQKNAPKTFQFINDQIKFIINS
# SARS 3CLpro inh – SARS-CoV 3CLpro protease inhibition; inhibition, % at 6 µM; P0C6X7; recombinant SARS-CoV 3CLpro, quenched FRET peptide cleavage; 290,000 tested, 0.14% active; AID 1706; in the data active = inhibition above about 12%
# BoNT-A LC inh2 – blocks Botulinum neurotoxin A light chain protease; multiplex microsphere protease substrate cleavage, flow cytometry; inhibition, % at 10 µM; 360,000 tested, 0.17% active; AID 588499; also: plate controls were buffer without enzyme for full effect and enzyme alone for no effect
# * = called active by the depositor; u = inconclusive; x = no result shown. Sampled rows, rich in hits. Any-hit rate of the full collection: about 3.9%. Rule as the data show it, unless noted: active = inhibition above about 30%; inconclusive = no clear call, values can overlap the other calls; inactive = below that.
SMILES,BoNT F protease,Bead autofluor,DUSP3 inh,Anthrax LF prot,SARS 3CLpro inh,BoNT-A LC inh2
Cc1ccc(NC(=S)N(CCN(C)C)Cc2cc3cc(C)cc(C)c3[nH]c2=O)cc1,-3.0,2261,-12.9,0.4,0.2,0.9
COc1ccc(CN2C(=O)c3cccnc3C2Nc2cc(Cl)ccc2OC)cc1 (stereo not drawn),-10.4,21495*,3.6,-4.2,1.4,-0.7
COc1cccc(/C=N/NC(=O)CCc2c(C)n[nH]c2C)c1O,-6.2,4258,28.9,-0.8,0.6,-0.5
COC(=O)c1cc(-c2ccc(Br)cc2)on1,-2.3,4589,-28.5,9.1,-2.9,5.2
COc1cc(C(=O)NS(=O)(=O)c2ccccc2C)ccc1Cc1cn(C)c2ccc(NC(=O)OC3CCCC3)cc12,x,x,48.3,x,15.3*,x
CC(C)c1ccc(CN(C(=O)C2COc3ccccc3O2)C2CCS(=O)(=O)C2)cc1 (stereo not drawn),-5.4,16571*,10.5,-5.1,-0.1,-0.9
C=CC[C@H](CC(=O)NCCO)C(=O)N[C@H](COC(=O)[C@@H](CC=C)Cc1ccc(F)cc1)C(C)(C)C,2.6,3603,x,-0.7,x,0.0
COC(=O)COc1ccc(Oc2cc(C)nc(SC)n2)nn1,-5.9,21755*,-11.0,0.8,0.5,u
CC(=O)Nc1ccc(OCCOc2ccc(NC(C)=O)cc2)cc1,12.7,3946,14.1,-5.0,-1.0,-3.1
CCCn1c(SCC(=O)Nc2ccccc2C(=O)OC)nc2c1c(=O)n(C)c(=O)n2C,-1.0,20496*,8.3,1.6,-0.8,-1.9
Cc1ccc(NC(=O)CSc2nc(O)c(Cc3ccccc3)c(=O)n2-c2ccccc2)cc1,-2.7,2588,-5.3,-0.7,3.6,-0.5
O=S(=O)(NC1CCCCC1)c1ccc(Cl)s1,4.7,5277,8.5,5.6,-3.9,6.5
S=c1nc(Cc2ccc(Cl)cc2)[nH]c2ccccc12,3.9,3395,23.8,4.9,4.3,-0.5
CCOc1ccc(C(=O)Nc2cccc3nsnc23)cc1[N+](=O)[O-],-1.3,2731,56.4*,-1.8,3.9,-0.2
CC(=O)NC(c1ccccc1)c1nc(-c2ccc(Cl)cc2)cs1 (stereo not drawn),-2.9,2956,x,-2.0,x,-0.2
Cc1ccc(-c2csc(N)n2)s1,-1.4,20327*,4.4,-0.1,-3.4,-1.8
CN(C)c1ccc(C2NCCS2)cc1 (stereo not drawn),-2.6,22912*,39.3,-4.0,3.4,0.1
Cc1cccc(NC(=S)NC(=O)Cc2ccccc2)c1C,u,2893,2.3,-9.3,5.6,-0.5
CC(NC(=O)c1cccs1)C1CCCO1 (stereo not drawn),-14.6,4271,16.5,-2.1,-0.5,-2.9
O=C(CSc1nnc(-c2ccccc2)n1-c1ccccc1)c1ccc[nH]1,-8.4,2210,36.0,-0.7,-2.1,0.3
COc1ccc(N/C=C2\CCc3ccccc3C2=O)cc1,-2.7,4427,3.4,-3.0,33.5*,-0.1
O=C(O)C1=C(C(=O)Nc2cc(C(F)(F)F)ccc2Cl)CCCC1,2.9,4438,22.5,3.1,-2.6,-0.7
O=S(=O)(c1ccc(F)cc1)N1CN(Cc2ccco2)c2nc3ccccc3nc21,-12.0,9623,51.6*,-1.0,-6.3,2.0
Cc1c(CC(=O)N2CCC(O)CC2)c(=O)oc2cc3c(cc12)CCC1(CCCCC1)O3,-5.2,3171,x,-1.5,x,-0.7
Cc1nn(Cc2ccc(Cl)cc2)c(C)c1NC(=O)c1cc(-c2ccco2)on1,-4.1,8742,-4.3,-1.2,3.1,-1.1
SMILES,BoNT F protease,Bead autofluor,DUSP3 inh,Anthrax LF prot,SARS 3CLpro inh,BoNT-A LC inh2
CCCc1cc(=O)oc2cc(OCC(=O)Nc3ccc(S(N)(=O)=O)cc3)ccc12,-4.5,5425,57.0*,-3.3,5.8,12.8
N#CC(C#N)=C1C=C2C=C(N3CCCCCC3)CCC2CC1 (stereo not drawn),177.0*,97979*,-11.1,83.5*,-87.1,47.8*
CN1CCN(c2ccc([N+](=O)[O-])c(N/N=C3\CN4CCC3CC4)c2)CC1,-4.2,20912*,32.7,-2.5,-2.2,-1.3
COc1cc(OC)cc(-c2nnc(NC(=O)c3ccc4c(c3)OCCO4)o2)c1,-7.6,6273,-17.2,-0.4,0.9,0.7
CN1C(=O)N(C)C(=O)C2(Cc3cc(N)ccc3N3CCN(c4ccccc4F)CC32)C1=O (stereo not drawn),x,x,15.3,x,1.9,x
COc1ccc(N2CCc3c(C)nc4c(OC)cccc4c32)cc1,-0.8,4379,4.2,-0.4,-4.7,0.2
CCOC(=O)N1CCN(C/C(C)=C/c2ccccc2)CC1,11.9,20298*,18.2,-2.1,-1.4,u
COc1ccc2c(C)c(C(=O)N3CC[C@@H](N4CCC(O)CC4)[C@H](O)C3)oc2c1,-1.2,8217,27.3,0.4,-2.2,-2.3
O=C(CN1C(=O)C2C3C=CC(C4CC34)C2C1=O)Nc1cccc2ncccc12 (stereo not drawn),-0.9,2525,53.0*,-2.1,6.7,-0.2
CCc1nc2ccc(C)cc2c(C(=O)NC2CCCCC2C)c1C (stereo not drawn),3.5,18786*,38.4,-8.3,2.1,u
Cc1ccc2cc(C(c3nnnn3Cc3ccccc3)N3CCc4ccccc43)c(=O)[nH]c2c1 (stereo not drawn),0.9,11940,11.9,0.2,-2.0,0.6
NC(=O)c1nnsc1-c1ccco1,4.6,3483,x,-0.4,x,-0.2
CCc1ccc(CCC(=O)Nc2nnc(C)s2)o1,-1.6,20941*,2.9,0.2,-7.3,u
COc1cc(C2c3c(n[nH]c3C)C(=O)N2c2ccc(Br)cc2)ccc1O (stereo not drawn),7.4,3491,11.9,0.4,-1.4,0.0
CC(C)(C)C(C(=O)n1cccc1C#N)c1ccccc1 (stereo not drawn),-8.7,3998,x,-4.0,x,0.5
O=C(Nc1cccn2ncnc12)c1ccc(Cl)cc1,-6.2,23079*,17.2,-9.3,-1.6,u
CCN(CC)C(=O)c1cc(-c2ccc(Br)cc2)on1,0.8,23321*,18.8,1.1,0.5,1.4
CCCCOc1ccccc1NC(=O)CSc1nnnn1C(C)(C)C,-5.3,17476*,1.1,-1.6,-1.4,-3.6
Cc1cc2nc3n(c2cc1C)CCCN3,-18.3,3932,44.4,-16.8,-2.7,-3.4
O=C(c1sc2ccccc2c1Cl)N1CCC2(CC1)OCCO2,-5.9,21877*,-9.6,-2.7,-4.2,u
C/C(=N\N(C)C)C1=C(O)c2ccccc2C1=O,-5.7,2352,10.5,-2.3,-3.3,0.4
S=c1[nH]nc(C2CCCCC2)n1/N=C/C=C/c1ccccc1,-2.6,22815*,9.7,0.0,10.5,u
COc1cc2ccccc2cc1C(=O)Nc1ccc(C)cn1,3.3,5577,22.9,-3.9,-1.5,1.7

# Screening results: PubChem BioAssay, several laboratories
